Screens: PubChem BioAssay, several laboratories
Jurkat NFkB inh: lowers PMA/ionomycin-induced NF-kB signal in Jurkat cells | PMA/ionomycin-induced NF-kB luciferase reporter, luminescence | inhibition, % at 4 µM | AID 435003 | 0.53% of 330,000 active; in the data active means inhibition above about 50%
Mdm2 MdmX PPI: inhibitors of human Mdm2/MdmX interaction | O15151+Q00987 | inhibition, % at 8 µM | 3% of 330,000 active | SaOS-2 split-luciferase Mdm2/MdmX complementation, luminescence | AID 485346;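 active means inhibition of at least 50% at 8 µM in the primary screen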
Target sequence (O15151 whole entry, looked up): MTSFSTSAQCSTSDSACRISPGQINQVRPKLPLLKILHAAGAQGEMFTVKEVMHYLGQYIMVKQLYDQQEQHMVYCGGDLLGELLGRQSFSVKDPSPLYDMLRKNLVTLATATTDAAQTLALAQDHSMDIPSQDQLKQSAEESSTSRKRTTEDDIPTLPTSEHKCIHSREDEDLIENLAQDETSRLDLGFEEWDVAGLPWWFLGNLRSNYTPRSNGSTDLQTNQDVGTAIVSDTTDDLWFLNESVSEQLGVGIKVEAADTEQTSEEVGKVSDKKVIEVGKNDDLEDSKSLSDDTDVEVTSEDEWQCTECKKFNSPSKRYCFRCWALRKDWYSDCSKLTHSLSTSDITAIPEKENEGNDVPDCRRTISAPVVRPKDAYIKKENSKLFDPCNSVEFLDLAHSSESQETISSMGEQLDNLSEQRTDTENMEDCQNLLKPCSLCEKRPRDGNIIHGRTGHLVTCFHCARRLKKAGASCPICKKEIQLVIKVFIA
Target sequence (Q00987 whole entry, looked up): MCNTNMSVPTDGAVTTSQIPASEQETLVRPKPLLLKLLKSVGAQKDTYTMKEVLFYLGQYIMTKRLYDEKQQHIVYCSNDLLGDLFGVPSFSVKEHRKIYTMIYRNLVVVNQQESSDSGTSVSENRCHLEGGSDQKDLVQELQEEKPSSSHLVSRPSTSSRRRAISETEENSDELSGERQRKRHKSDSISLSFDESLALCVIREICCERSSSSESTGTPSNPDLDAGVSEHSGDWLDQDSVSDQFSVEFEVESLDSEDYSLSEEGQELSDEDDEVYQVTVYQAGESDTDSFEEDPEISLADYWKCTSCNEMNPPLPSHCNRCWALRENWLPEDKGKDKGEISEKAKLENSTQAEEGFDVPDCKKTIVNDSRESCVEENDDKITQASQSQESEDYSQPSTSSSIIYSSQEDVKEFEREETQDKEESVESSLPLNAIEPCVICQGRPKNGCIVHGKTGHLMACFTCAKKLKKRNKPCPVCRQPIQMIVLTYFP
aSyn 5UTR inh: MLPCN primary screen, SNCA 5' untranslated region; alpha-synuclein 5'UTR reporter, inhibitor activity; 0.82% of 300,000 active; AID 1813; inhibition, % (tested at 7.5 µM); in the data active means inhibition above about 60%;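 further: H4 neuroglioblastoma cells stably carrying SNCA 5'UTR luciferase fusion; 0% = DMSO wells and 100% = positive control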
Gli-Sufu antag: Gli-Sufu pathway antagonism. 0.74% of 340,000 active. Sufu-KO-LIGHT fibroblasts, Gli luciferase reporter luminescence. inhibition, % at 5 µM;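 active means inhibition above about 55%, limit read from the data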;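 further: 0% = DMSO-treated cells and 100% = wells with medium but no cells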
KLF5 inhibitor: kruppel-like factor 5 inhibition; 0.23% of 290,000 active; inhibition, % at 5 µM; DLD-1 KLF5 promoter-luciferase reporter, luminescence;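 active means inhibition above a per-plate limit of that plate's mean compound inhibition plus 3 SD, cut at about 60% in these data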;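 further: 0% = DMSO wells and 100% = LY294002 at 200 µM; higher means less KLF5 promoter-driven luciferase light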
697 NFkB inh: inhibitors of the PMA/ionomycin-induced NF-kB reporter in 697 B cells; 697 B-cell NF-kB luciferase reporter, 16 h; 0.33% of 330,000 active; inhibition, % at 4 µM; in the data active means inhibition above about 35%
Mdm2 MdmX conf: confirmation of human Mdm2/MdmX interaction inhibitors. 55% of 10,000 active. Mdm2-MdmX binding, luminescent assay. inhibition, % at 8 µM. shares compounds with Mdm2 MdmX PPI; in the data active means inhibition above about 40%
Full FLuc ctr: inhibits full-length luciferase, flagging false Mdm2/MdmX hits | shares compounds with Mdm2 MdmX PPI | SaOS-2 full-length luciferase counterscreen, luminescence | inhibition, % at 8 µM | 77% of 6,200 active | AID 504607;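 active means mean inhibition at 8 µM reaching about 37%, which flags the compound as non-specific, limit read from the data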;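 further: p53-null SaOS-2 cells with luciferase driven by a doxycycline-inducible promoter; compound on cells about two nights before reading with doxycycline added after day one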
Gli antag conf: Gli-SUFU antagonism confirmation, single concentration; shares compounds with Gli-Sufu antag; 40% of 2,500 active; Sufu-KO-LIGHT cells, Gli luciferase reporter, luminescence; AID 602428; inhibition, % at 5 µM;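 active means mean inhibition at 5 µM reaching about 45%, limit read from the data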;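 further: plate controls were DMSO-treated cells for no effect and wells lacking cells for full effect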
SufuKO cytotox: cytotoxic in Gli-SUFU antagonist counter-screen; shares compounds with Gli-Sufu antag; Sufu-KO-LIGHT cells cytotoxicity, ATP luminescence; cytotoxicity, % at 5 µM; 32% of 2,500 active;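 active means mean cytotoxicity at 5 µM above about 25%, limit read from the data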;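 further: cells exposed to compound overnight for roughly 16 to 18 hours; plate controls were DMSO wells with cells for no effect and medium without cells for full effect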
Wnt3a cs: counter-screen for Gli-SUFU antagonists: Wnt3a reporter inhibition; shares compounds with Gli-Sufu antag; Wnt-LIGHT cells, Wnt3a-driven luciferase reporter, luminescence; inhibition, % at 6.25 µM; 20% of 2,500 active;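 active means mean inhibition above about 25%, limit read from the data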
An asterisk follows results filed as active; / = no result given. Hits are enriched below; roughly 4.1% of the tested compounds scored in any of these assays.

SMILES | Jurkat NFkB inh | Mdm2 MdmX PPI | aSyn 5UTR inh | Gli-Sufu antag | KLF5 inhibitor | 697 NFkB inh | Mdm2 MdmX conf | Full FLuc ctr | Gli antag conf | SufuKO cytotox | Wnt3a cs
COc1ccc(/C=C/CN2CCCC(CO)(Cc3cccc(Cl)c3)C2)cc1 (centres undefined) | -15 | 10 | -4 | 12 | -20 | 8 | / | / | / | / | /
N#C/C(=N\Nc1ccc(Cl)cc1)C(N)=S | -14 | 64* | -19 | 60* | -14 | -72 | 64* | 44* | 59* | 12 | 32*
CCNC(=S)N1CCN(c2nc(CC)nc3sc4c(c23)CCCC4)CC1 | 3 | 3 | 1 | 29 | -24 | -15 | / | / | / | / | /
COC(=O)Cc1[nH]n(-c2nc3ccccc3s2)c(=O)c1C(C)=Nc1ccc(C)cc1 | 45 | 56* | 98* | 90* | -14 | 15 | 56* | 32 | 94* | 14 | 106*
O=S(=O)(Nc1nc2ccccc2nc1Nc1ccc2c(c1)OCO2)c1ccc(F)cc1 | -6 | 50* | -15 | 58* | -6 | -29 | 27 | / | 58* | 16 | 51*
Cc1cc(Nc2cccc(Cl)c2)nc(NCc2ccccc2)n1 | -7 | 59* | 20 | 74* | -1 | -32 | 40 | 62* | 52* | 32* | -9
Cn1cc(/C=N\O)nc2c(=O)n(-c3ccccc3)c(=O)nc1-2 | -13 | -4 | 22 | 5 | 4 | 12 | / | / | / | / | /
O=C(Nc1cc(Sc2ccccn2)cc([N+](=O)[O-])c1)c1ccc(Cl)cc1 | 21 | 52* | -37 | 53 | -37 | -42 | 12 | / | 20 | 10 | -58
O=C(O)CCCNC(=O)CCCNC(=O)C(c1ccccc1)c1ccccc1 | -15 | -12 | 15 | 51 | -27 | 4 | / | / | 25 | 8 | -9
Cc1cc(SC#N)cc(C)c1NC(=O)CCl | 21 | 59* | -23 | 51 | -10 | 0 | 49* | 34 | 46* | 50* | 19
CC(=O)C(=Cc1ccc(C(=O)O)cc1)C(C)=O | -16 | 1 | -10 | 8 | -6 | 7 | / | / | / | / | /
COc1ccc(NC(=O)/C(C#N)=C\c2cc(C)n(-c3ccc4c(c3)OCO4)c2C)cc1 | 46 | 58* | -107 | 64* | -10 | -54 | 55* | 75* | 56* | 56* | -65
CCOC(=O)c1sc(NC(=O)c2cccc(S(=O)(=O)N3CCc4ccccc43)c2)c(C#N)c1C | 4 | 89* | 25 | 73* | -32 | -11 | 30 | / | 78* | 16 | 72*
Cc1cc(/C=c2/sc3nc4ccccc4n3c2=O)c(C)n1-c1ccccn1 | 1 | 69* | 88* | 86* | 28 | -75 | 94* | 14 | 94* | 29* | 104*
O=C(Cc1ccsc1)Nc1ccc(S(=O)(=O)C(F)F)cc1 | -10 | -17 | -42 | -18 | -64 | 9 | / | / | / | / | /
O=C(CC1S/C(=N/N=C2CCCCCC2)NC1=O)Nc1ccc(Br)cc1F (centres undefined) | -16 | -6 | 3 | -3 | 12 | 6 | / | / | / | / | /
COc1ccc(C2=Nn3c(nnc3-c3ccccc3OC)SC2)cc1OCC1CC1 | -2 | 74* | / | 65* | / | -75 | 66* | 86* | 60* | 65* | -105
CCOC(=O)c1sc(NC(=O)c2cc(-c3ccccc3)nc3ccccc23)c(C#N)c1C | -16 | 94* | 35 | 53 | -40 | -16 | 91* | 47* | 74* | 11 | 65*
CCN(CC)S(=O)(=O)c1cccc(C(=O)N/N=C/c2cccc(O)c2O)c1 | 5 | 60* | 66* | 71* | -22 | -48 | 66* | 39* | 51* | 48* | 36*
CCOC(=O)Cn1cc(/C=C/[N+](=O)[O-])c2ccccc21 | -4 | -9 | -12 | -18 | -22 | -3 | / | / | / | / | /
Cc1ccc(Cl)cc1NC(=O)c1cc2ccccc2cc1O | 13 | 93* | 54 | 61* | -23 | -14 | 97* | 52* | 71* | 26* | 56*
COCC1CCN(C(=O)CCc2nnc(C3(c4ccc(Cl)cc4)CCC3)o2)CC1 | -22 | 0 | -14 | 1 | -18 | -64 | / | / | / | / | /
O=C(N/N=C/c1ccccc1)c1c(O)c2ccccc2[nH]c1=O | -49 | 38 | -26 | -71 | -19 | -106 | / | / | / | / | /
N/C(=N\OC(=O)c1ccccc1)c1ccccn1 | -77 | 42 | 18 | -82 | -49 | -142 | / | / | / | / | /
CS(=O)(=O)c1ccc2nc(NC(=O)c3ccco3)sc2c1 | -56 | -9 | -42 | -66 | -136 | -103 | / | / | / | / | /
SMILES | Jurkat NFkB inh | Mdm2 MdmX PPI | aSyn 5UTR inh | Gli-Sufu antag | KLF5 inhibitor | 697 NFkB inh | Mdm2 MdmX conf | Full FLuc ctr | Gli antag conf | SufuKO cytotox | Wnt3a cs
C/C(=N\NC(=O)COc1ccccc1[N+](=O)[O-])c1cccc(NC(=O)c2ccncc2)c1 | -9 | 19 | -23 | -7 | -30 | 2 | / | / | / | / | /
Cc1cc(/C=N/n2cnnc2)c(C)n1-c1ccc(OCc2ccc(F)cc2)cc1 | 7 | 65* | -73 | 74* | -81 | -93 | 35 | 78* | 74* | 28* | 22
CCCN(CC(=O)Nc1ccccc1OC)C(=O)c1ccc(=O)[nH]c1 | 20 | 17 | 7 | -18 | 4 | -7 | / | / | / | / | /
CCCn1c(SCC(=O)Nc2nc(-c3ccc(OC)cc3)cs2)nc2c1c(=O)n(C)c(=O)n2C | 15 | 68* | -7 | 59* | -30 | -24 | 13 | / | 51* | 12 | 5
Cc1nc2ncccn2c1-c1csc(Nc2ccc(O)cc2)n1 | 3 | 72* | -67 | 55* | -80 | 3 | 68* | 66* | 52* | 19 | -35
C[n+]1c2n(c3ccccc31)N=C(c1ccc(-c3ccccc3)cc1)CS2 | 43 | 80* | 10 | 87* | 18 | 12 | 61* | 26 | 89* | 32* | 12
COC(=O)c1cc(S(=O)(=O)N(C)C2CCCCC2)c[nH]1 | 6 | 17 | -8 | 1 | -25 | -2 | / | / | / | / | /
O=C(O)c1ccc(-c2ccc(O)c(F)c2)cc1 | -8 | 16 | 15 | 53 | -31 | 9 | / | / | 18 | -4 | -7
COC(=O)c1ccc(-c2ccc(OC)c([C@H]3[C@H]4C=CC[C@@H](C)[C@@H]4C(=O)N3Cc3ccccc3)c2)cc1 | -23 | 62* | 34 | 54 | / | 31 | 45* | 46* | 50* | 38* | -2
N#C/C(=C\c1ccc(Cl)cc1)C(=O)Nc1cccnc1 | -7 | 16 | -13 | -5 | -18 | 7 | / | / | / | / | /
COC(=O)c1ccc(NC(=O)CSc2nc3ccccc3c(=O)[nH]2)cc1 | -5 | 7 | 18 | 4 | -18 | 16 | / | / | / | / | /
O=C(N/N=C/c1ccccc1O)c1cccc(C(F)(F)F)c1 | 42 | 69* | 82* | 66* | -11 | -1 | 73* | 36 | 62* | 36* | 58*
